# This is a sample that favours compounds with a hit; in the whole collection about 3.2% have one here.
# CHT block: inhibits the human high affinity choline transporter. 0.86% of 310,000 active. B-score at 10 µM. CHT-expressing cells, membrane potential dye, choline response; hits give low values;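 active means B-score over 3 SD under the library average, and starting fluorescence ratio not unusually high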;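 further: choline stimulus applied at its EC90 after an EC20 pre-addition; B-score computed on integrated fluorescence ratio after choline addition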
# Kir21 block: blocks the mouse Kir2.1 inward-rectifier potassium channel. P35561. HEK293-Kir2.1, FluxOR thallium flux fluorescence; hits give low values. B-score at 10 µM. 0.85% of 310,000 active;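 active means fluorescence ratio B-score at or below minus 3 SD of library scores, with starting-brightness B-score within 2 SD, cut at about -4.2 in these data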;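 further: channel flux triggered by added potassium and thallium sulfate stimulus; B-score of peak minus minimum fluorescence over baseline after thallium stimulus; more negative B-score means stronger Kir2.1 block with less thallium influx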
# Target sequence (P35561 whole entry, looked up): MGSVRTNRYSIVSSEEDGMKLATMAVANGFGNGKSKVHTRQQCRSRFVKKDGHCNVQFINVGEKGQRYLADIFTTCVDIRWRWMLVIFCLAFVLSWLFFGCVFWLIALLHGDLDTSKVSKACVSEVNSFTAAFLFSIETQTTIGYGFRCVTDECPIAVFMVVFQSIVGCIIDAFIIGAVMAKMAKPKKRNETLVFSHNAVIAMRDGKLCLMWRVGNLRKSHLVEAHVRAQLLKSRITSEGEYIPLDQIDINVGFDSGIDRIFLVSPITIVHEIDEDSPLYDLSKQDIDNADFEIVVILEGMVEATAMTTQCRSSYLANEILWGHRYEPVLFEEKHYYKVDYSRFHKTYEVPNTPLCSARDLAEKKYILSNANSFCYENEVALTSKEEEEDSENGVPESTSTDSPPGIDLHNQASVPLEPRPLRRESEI
# Rce1 inh: inhibitors of yeast Ras-converting enzyme; calls only; yeast membranes, quenched prenylated peptide cleavage fluorescence; AID 2563; 0.27% of 290,000 active; Q03530;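 active means fall in fluorescence gain of 50% or more versus controls, with final raw signal at or below 3038400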;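 further: plate controls were neutral control wells for no effect and wells lacking membranes for full effect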
# ANO1 activ: activators or potentiators of mouse TMEM16A chloride channel. AID 623877. B-score at 10 µM. 0.3% of 340,000 active. HEK293 TMEM16A/YFP-H148Q/I152L, iodide quench fluorescence; hits give low values;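 active means fluorescence-ratio B-score plate-corrected deviation score at least 3 library SD below zero, with starting fluorescence score within 5 deviations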;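 further: channel opened by trigger with iodide after compound preincubation; score built on the fluorescence ratio of max minus min over baseline; more negative score means more quench and so TMEM16A activation or potentiation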
# CHT allo act: allosterically activates the human high affinity choline transporter; B-score at 10 µM; Q9GZV3; 0.49% of 310,000 active; CHT-expressing cells, membrane potential dye, choline EC20; hits give high values; LV-AA mutant CHT in HEK293 cells;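 active means initial fluorescence not abnormally high and integrated response B-score, plate-corrected, over 3 SD above library mean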
# ANO1 block: inhibitors of mouse TMEM16A calcium-activated chloride channel; HEK293 TMEM16A/YFP iodide influx fluorescence, ionomycin; normalized B-score (activity score, 25-100; higher = stronger inhibition) at 10 µM; 1.2% of 310,000 active;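 active means ratio plate-corrected score three or more library SD toward inhibition, starting fluorescence score within five deviations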;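 further: score derived from kinetic fluorescence span divided by baseline fluorescence per well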
# Active calls of the source: *; i = inactive; nt = no result given; + = active, no number.
SMILES,CHT block,Kir21 block,Rce1 inh,ANO1 activ,CHT allo act,ANO1 block
Brc1ccc(OCc2ccccc2)c(CNCc2ccncc2)c1,i,-5.28*,i,i,i,i
O=C(CCC1CCCN(C(=O)C2CCCC2)C1)NCc1ccc(F)c(F)c1 (stereo not drawn),i,-0.39,i,i,i,i
Cc1ccc(S(=O)(=O)/N=C2/NC(=O)/C(=C\c3ccco3)S2)cc1,i,nt,nt,i,i,i
CC(=O)Nc1ccccc1OCC(=O)c1cc(C)n(Cc2cccs2)c1C,i,-1.01,i,i,i,100*
CCOc1ccc(S(=O)(=O)Nc2cc(OC)c(OC)cc2C(=O)O)cc1,i,0.51,+,i,i,i
O=C(NCC(=O)N1CCN(c2ccccc2)CC1)c1ccco1,i,1.5,i,i,i,i
C(C#CCCCCCCCCC[n+]1ccccc1)#CCCCCCCCCC[n+]1ccccc1,i,-14.7*,i,i,7.65*,i
COc1ccc(C)cc1NC(=O)COC(=O)c1c(C)nn(-c2ccccc2)c1C,nt,nt,nt,i,nt,nt
CNCCCOc1ccc(C)cc1Br,i,-1.23,i,i,i,i
Cc1nsc2nc3c(F)c(F)c(F)c(F)c3cc12,i,0.99,i,i,i,i
CCCCN(C(=O)C1=CC=CN2CCS(=O)(=O)N=C12)c1ccccc1,nt,nt,nt,i,nt,nt
C(=C\c1sc(Nc2ccccc2)n[n+]1-c1ccccc1)/c1ccccc1,nt,nt,nt,-8.89*,nt,nt
CC(C)C(NC(=O)c1ccco1)C(=O)NCC(c1ccco1)N1CCCCC1 (stereo not drawn),i,0.96,+,i,i,i
COc1ccc(NC(=O)C2CCCNC2)cc1OCC(C)C (stereo not drawn),i,-0.7,i,i,i,i
COc1ccccc1C(=O)Nc1nnc(S(=O)(=O)N2CCC(C)CC2)s1,i,-0.01,i,i,i,i
O=C1C(=O)N(C/C=C/c2ccccc2)c2ccccc21,i,1.31,+,i,i,i
O=S(=O)(NCC1CCCO1)c1ccc(-c2ccc(S(=O)(=O)NCC3CCCO3)cc2)cc1 (stereo not drawn),i,-0.19,i,i,i,i
O=C(NC1CCN(Cc2ccccc2)C1)c1cc(COc2ccc(F)cc2F)on1 (stereo not drawn),i,-4.41*,nt,i,i,i
CCOc1ccccc1NC(=O)CSc1nc2nc(-c3cccs3)cc(C(F)(F)F)c2c(=O)[nH]1,i,-3.47,i,i,i,100*
Cn1c(CNc2nc(-c3ccccc3)cs2)nnc1SCC(=O)OC1CCCCC1,i,-5.36*,i,i,i,i
CCn1c(CNc2ccc(F)cc2)nnc1SCC(=O)OC1CCCCC1,i,-4.49*,i,i,i,i
O=C(CNC(=O)c1cccs1)N/N=C/c1c(F)cccc1Cl,i,0.14,i,i,i,i
COc1ccccc1OCC#CCNC1CCCCC1C (stereo not drawn),i,-5.51*,i,i,i,i
CC(=O)NN1C(=O)c2ccccc2NC1c1ccoc1 (stereo not drawn),i,0.71,+,i,i,i
CCC(=O)N(CCC(c1ccco1)C(C)C)Cc1ccccc1 (stereo not drawn),i,-6.11*,i,i,i,i
SMILES,CHT block,Kir21 block,Rce1 inh,ANO1 activ,CHT allo act,ANO1 block
Cc1cc(C)nc(NC(=S)Nc2ccccc2)n1,i,-1.97,i,i,i,i
Cc1cc(C)c(C#N)c(Sc2nnnn2-c2ccccc2)n1,i,-1.99,i,i,i,i
Fc1ccc(-n2nnc(-c3cccnc3)n2)cc1,i,0.93,i,i,i,i
O=c1c(S(=O)(=O)c2ccc(Cl)cc2)cn(Cc2ccccc2F)c2ccc(F)cc12,i,0.6,i,i,i,i
COc1ccc(NC(=O)Nc2nnc(CC(=O)NCc3ccccc3)s2)cc1,i,0.61,i,i,i,i
O=C(Nc1cccc(Cl)c1)/C(=C\c1cccnc1)NC(=O)c1ccco1,i,-0.64,i,i,i,i
COCCNC(=O)Cn1ncc2ccsc2c1=O,i,2.08,i,-11.2*,i,i
CCOC(=O)C1CCN(S(=O)(=O)c2ccc(C(=O)OC)cc2)CC1,i,-0.22,i,-13.5*,i,i
O=C1NC(c2ccc(Br)cc2)Nc2ccccc21 (stereo not drawn),i,-1.1,+,i,i,i
CCSc1nc(-c2ccccc2)c(C#N)c(=O)[nH]1,i,0.07,i,i,i,i
CCC(CC)NC(=O)c1ccccc1Oc1ccccc1,i,-6.86*,i,i,i,i
CCOC(=O)C1(CCCCCCOc2ccc(Cl)cc2)CO1 (stereo not drawn),i,1.06,i,nt,i,25*
CC(NC(=O)c1cccc(Cl)c1)C1CC2CCC1C2 (stereo not drawn),i,0.8,i,i,i,i
CC(=O)Nc1c(Cl)c(Cl)c2c(c1Cl)C(=O)c1cc(Cl)ccc1-2,nt,nt,nt,i,nt,nt
O=C(CN1CCN(c2ccc(O)cc2)CC1)N(C1CC1)C1CCS(=O)(=O)C1 (stereo not drawn),nt,nt,nt,i,nt,nt
COc1ccc(C(CNC(=O)COc2cc(C)c(Cl)c(C)c2)N2CCCCC2)cc1 (stereo not drawn),i,-2.69,+,i,i,i
CCCOc1ccc(-c2c(C(=O)N/N=C/c3ccncc3)nnn2-c2nonc2N)cc1,i,-0.44,i,-6.8*,i,i
Cc1ccsc1/C=C1\SC(N2CC(C)OC(C)C2)=NC1=O (stereo not drawn),i,-0.41,i,i,i,i
Cc1ccc(/C=C2\S/C(=N/S(=O)(=O)c3cccs3)NC2=O)cc1,i,0.82,i,i,i,25*
CCn1c(CSCc2ccc(C)cc2)nnc1SCC(=O)NCc1ccccc1,i,-6.01*,i,i,i,i
CCOC(=O)c1ccc(NC(=O)NC2CC3CCC(C2)N3Cc2nnnn2Cc2ccco2)cc1 (stereo not drawn),i,-1.28,i,-46.8*,i,i
COc1ccc(-c2csc(/C(C#N)=C\c3ccc(OC)c([N+](=O)[O-])c3)n2)cc1,i,0.43,i,i,i,i
